We go through ten compounds from PubChem BioAssay (NCATS).

A short description of test [1]: Stat Signaling Pathway (AID 446; active means well fitted curve in either direction with a large enough effect, not every such curve was filed as active;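 further: ME-180 cervical cancer cells given 40 pM IL-6 alongside compound; SIE-controlled beta-lactamase reporter measured as 460/530 nm FRET emission ratio; on the % scale 0 is the no-effect control and ±100 the full control effect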). In outline: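 Compound effects on IL-6-induced STAT reporter activity were measured in ME-180 cells. After overnight culture, cells were co-treated with 40 pM IL-6 for 5 hrs before beta-lactamase substrate loading at room temperature.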
In test [2] the target is Glucocorticoid receptor (Homo sapiens) (UniProt P04150). Briefly: GR-GFP Redistribution (AID 450;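 active means compounds whose dose series gives a full or clear partial fitted curve of increased nuclear translocation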; further: potency means the concentration at half of the fitted maximal effect). Conditions: U2OS GR-GFP nuclear translocation, laser cytometry, 2 h.
Test [3] in a line: Cellular Toxicity (caspase-3) Jurkat (AID 655; active means well fitted activation curve with a large enough effect;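 further: cells exposed to compound for 16 h at 37 °C before reading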). Conditions: Jurkat caspase-3 activation, luminescence; caspase-3 activation: at 92.2 µM (top of the series), DMSO = 0%, tamoxifen = 100%. In outline:
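Jurkat cells (5000/well) in complete medium exposed 16 h at 37 C; caspase-3/7 activity read by Caspase-Glo luminescence after 20 min at room temperature. Normalized to DMSO and 100 uM tamoxifen; AC50 from Hill fits.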

Test [4] concerns the target Glucocorticoid receptor (Homo sapiens) (UniProt P04150). Description: qHTS assay for small molecule antagonists of glucocorticoid receptor signaling (AID 588533; active means well fitted inhibition curve with a large enough effect in the signal ratio, with a control signal flat, not every such curve was filed as active; the % refers to the signal ratio;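 further: cells stimulated with 2 nM dexamethasone as agonist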; further: potency means the concentration at half of the fitted maximal effect). In outline:
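Antagonist-mode qHTS: compound titrations added to GRE-bla HeLa cells, then dexamethasone 2 nM final; 18 h, 37 C. CCF4 FRET fluorescence normalized to dexamethasone and DMSO; IC50 from Hill fit.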

Test [5] addresses Vitamin D3 receptor (Homo sapiens) (UniProt P11473). Description: qHTS assay for small molecule antagonists of vitamin D receptor signaling (AID 588541). Further: potency means the concentration at half of the fitted maximal effect. In outline: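 VDR-UAS-bla HEK293T cells (2000/well, 2% charcoal-stripped FBS) were treated with titrated compounds plus 1-alpha,25-dihydroxyvitamin D3 (50 nM or 3 nM final) for 16 h at 37 C. CCF4 beta-lactamase fluorescence was read; Hill fits gave IC50.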
(qHTS replaces the single test concentration by a dilution series.)

The target is the same in test [6]. Briefly: qHTS assay for small molecule agonists of vitamin D receptor signaling (AID 588543).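 Further: 0% = DMSO basal and 100% = reference agonist control.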 In outline:
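VDR-UAS-bla HEK293T cells, 2000/well, 2% charcoal-stripped FBS; compound titration 16 h at 37 C; CCF4 beta-lactamase ratio read. Normalized to 50 nM 1-alpha,25-dihydroxyvitamin D3 (100%) and DMSO; Hill fit gives EC50, efficacy.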

Test [7] has as its target Thyroid hormone receptor beta (Homo sapiens) (UniProt P10828). Description: qHTS assay for small molecule agonists of thyroid hormone receptor beta signaling (AID 588545). In outline:
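In this cell-based screen, titrated compounds act on HEK 293 cells held in medium with 2% charcoal/dextran FBS, NEAA and pyruvate for 18 hrs at 37 C. Responses are expressed relative to T3 (10 nM) as 100% and basal DMSO as 0%.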

The nature of test [8]: qHTS assay for small molecule antagonists of retinoid X receptor alpha signaling (AID 588546).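 Further: cells stimulated with 9-cis-retinoic acid as agonist; on the % scale 0 is the no-effect control and ±100 the full control effect.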 Conditions: HEK293T RXRa-UAS-bla, beta-lactamase ratio, antagonist mode; measured here: W530 green channel, cytotoxicity proxy. In outline: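 Beta-lactamase reporter inhibition, read as CCF4 fluorescence ratio (ex 405, em 460/530 nm) after 2 h at RT. HEK293T UAS-bla cells, 2500/well, were stimulated with 9-cis-RA at 500 or 100 nM final alongside test compound for 18 h at 37 C.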

In test [9] the target is Thyroid hormone receptor beta (Homo sapiens) (UniProt P10828). Description: qHTS assay for small molecule antagonists of thyroid hormone receptor beta signaling (AID 588547; active means well fitted inhibition curve with a large enough effect in the signal ratio, with a control signal flat, not every such curve was filed as active; the % refers to the signal ratio;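 further: cells stimulated with 0.4 nM T3 agonist during compound exposure; on the % scale 0 is the no-effect control and ±100 the full control effect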). Conditions: TR-UAS-bla HEK293, beta-lactamase ratio, antagonist mode, 18 h. In outline:
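TR-UAS-bla GripTite HEK293 cells in 2% charcoal/dextran FBS medium were preincubated 4 h at 37 C, given compound (0.59 nM to 92 uM) plus 0.4 nM T3 (final) for 18 h, then CCF4 for 2 h at RT; Hill fit gave IC50.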

The nature of test [10]: qHTS assay for small molecule agonists of the antioxidant response element (ARE) signaling pathway (AID 651741; active means well fitted activation curve with a large enough effect in the signal ratio; the % refers to the signal ratio; further: potency means the concentration at half of the fitted maximal effect; on activation: % of control where 0% means no effect). In outline: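 Reporter: beta-lactamase under ARE, stably in HepG2. Exposure: 16 h, 37 C, compounds delivered in DMSO by pin tool after 5 h cell preincubation. Readout: FRET substrate fluorescence after 2 h at RT.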
The nature of test [11]: qHTS assay for small molecule activators of the nuclear factor-kappa B (NF-kB) signaling pathway (AID 651749; active means well fitted activation curve with a large enough effect in the signal ratio; the % refers to the signal ratio; further: % of control where 0% means no effect). Conditions: NF-kB-bla ME-180 cells, beta-lactamase FRET ratio, 16 h; activation: stronger effect = higher value. In outline: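 Human ME-180 cervical cells with an NF-kB-bla construct; compounds added via 23 nL pin transfer, DMSO as vehicle; incubation 16 hr. Reporter activity measured by FRET disruption.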

Test [12] addresses Nuclear receptor subfamily 1 group I member 2 (Rattus norvegicus) (UniProt Q9R1A7). Briefly: qHTS assay for small molecule activators of the rat pregnane X receptor (rPXR) signaling pathway (AID 651751; call rule not given here; further: 0% is about no effect). Conditions: rPXR reporter cells, luciferase (One-Glo), 24 h.
The nature of test [13]: qHTS assay for small molecule activators of the human pregnane X receptor (PXR) signaling pathway (AID 720659; call rule not given here; further: 0% is about no effect).
Test [14] deals with Estrogen receptor (Homo sapiens) (UniProt P03372). Description: qHTS assay for small molecule agonists of estrogen receptor alpha signaling (AID 588514).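 Further: 0% = vehicle only and 100% = reference agonist; nearly all actives have a fitted effect of over 70% in size.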 In outline: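 Efficacy is expressed against 20 nM 17-beta-estradiol (100%) and DMSO basal (0%); EC50 from Hill equation. Assay: beta-lactamase reporter in ER-alpha-UAS-bla HEK 293 cells, 18 h compound incubation, CCF4 detection.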

For test [15], the target named is Mitogen-activated protein kinase 10 (Mus musculus) (UniProt Q61831). Description: JNK3 AlphaScreen Assay (AID 530; active means well fitted curve in either direction with a large enough effect, not every such curve was filed as active;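 further: kinase came from lysate of stimulated human HepG2 cells; signal reports phosphorylation of biotinylated GST-cJun 1-79 at Ser73 with 10 µM ATP; on the % scale 0 is the no-effect control and ±100 the full control effect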). In outline: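 Phosphorylation of biotinylated GST-cJun(1-79) at Ser73 is measured by AlphaScreen proximity luminescence. Enzyme is JNK3 in HepG2 lysates activated with interleukin-1beta and tumor necrosis factor alpha; ATP is 10 uM final.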
Test [16] deals with Glucocorticoid receptor (Homo sapiens) (UniProt P04150). Briefly: qHTS assay for small molecule agonists of glucocorticoid receptor signaling (AID 588532; active means well fitted curve in the direction sought with a large enough effect in the signal ratio, with a control signal flat; the % refers to the signal ratio;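 further: 100% = dexamethasone at 0.1 µM and 0% = DMSO only wells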). Conditions: HeLa MMTV-bla, beta-lactamase ratio, agonist, 18 h; activation: stronger effect = higher value, percent of dexamethasone control, DMSO zero. In outline: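 Stimulation of a glucocorticoid response element-driven beta-lactamase gene was measured in HeLa cells. Responses were scaled between DMSO basal and 0.1 uM dexamethasone, then fitted for half-maximal stimulation.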

Test [17] concerns the target Retinoic acid receptor RXR-alpha (Homo sapiens) (UniProt P19793). Briefly: qHTS assay for small molecule agonists of retinoid X receptor alpha signaling (AID 588544).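 Further: 0% = DMSO basal wells and 100% = reference agonist.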

Several values for one entry are separate records, joined by “and”; a condition that tells them apart may be missing. Equal values may be shown once. Records with an inconclusive call do not appear. The source holds several records for some structures; these can differ, active in one and inactive in another. Activity calls are given as the source filed them. Unless noted, the call rests on the fitted dose curve. Bounds are passed on as bounds.

Vitamin D3 receptor (Homo sapiens), sequence (P11473 whole entry, looked up): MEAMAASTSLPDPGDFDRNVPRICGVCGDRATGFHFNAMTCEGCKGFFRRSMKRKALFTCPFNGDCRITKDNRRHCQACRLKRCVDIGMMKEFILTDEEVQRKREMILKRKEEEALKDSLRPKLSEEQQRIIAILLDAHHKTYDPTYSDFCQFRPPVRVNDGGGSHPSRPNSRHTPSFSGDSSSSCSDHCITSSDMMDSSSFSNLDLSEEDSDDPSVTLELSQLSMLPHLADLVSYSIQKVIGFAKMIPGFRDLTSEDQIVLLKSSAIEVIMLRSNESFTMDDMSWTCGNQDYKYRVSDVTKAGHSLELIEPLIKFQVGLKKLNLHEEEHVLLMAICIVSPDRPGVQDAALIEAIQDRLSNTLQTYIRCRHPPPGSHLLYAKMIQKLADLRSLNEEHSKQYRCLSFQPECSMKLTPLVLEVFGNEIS
Nuclear receptor subfamily 1 group I member 2 (Rattus norvegicus), sequence (Q9R1A7 whole entry, looked up): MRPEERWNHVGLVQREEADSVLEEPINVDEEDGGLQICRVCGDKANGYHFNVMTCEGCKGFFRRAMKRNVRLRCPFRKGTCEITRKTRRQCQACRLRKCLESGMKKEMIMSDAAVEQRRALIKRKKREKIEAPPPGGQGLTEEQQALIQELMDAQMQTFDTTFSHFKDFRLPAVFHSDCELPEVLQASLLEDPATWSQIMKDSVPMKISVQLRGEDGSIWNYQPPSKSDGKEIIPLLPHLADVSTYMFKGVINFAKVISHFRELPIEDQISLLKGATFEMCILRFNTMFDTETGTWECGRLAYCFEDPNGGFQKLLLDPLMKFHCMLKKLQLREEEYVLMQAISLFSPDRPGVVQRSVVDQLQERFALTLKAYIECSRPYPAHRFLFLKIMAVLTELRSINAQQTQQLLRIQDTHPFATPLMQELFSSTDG
Glucocorticoid receptor (Homo sapiens), sequence (P04150 whole entry, looked up): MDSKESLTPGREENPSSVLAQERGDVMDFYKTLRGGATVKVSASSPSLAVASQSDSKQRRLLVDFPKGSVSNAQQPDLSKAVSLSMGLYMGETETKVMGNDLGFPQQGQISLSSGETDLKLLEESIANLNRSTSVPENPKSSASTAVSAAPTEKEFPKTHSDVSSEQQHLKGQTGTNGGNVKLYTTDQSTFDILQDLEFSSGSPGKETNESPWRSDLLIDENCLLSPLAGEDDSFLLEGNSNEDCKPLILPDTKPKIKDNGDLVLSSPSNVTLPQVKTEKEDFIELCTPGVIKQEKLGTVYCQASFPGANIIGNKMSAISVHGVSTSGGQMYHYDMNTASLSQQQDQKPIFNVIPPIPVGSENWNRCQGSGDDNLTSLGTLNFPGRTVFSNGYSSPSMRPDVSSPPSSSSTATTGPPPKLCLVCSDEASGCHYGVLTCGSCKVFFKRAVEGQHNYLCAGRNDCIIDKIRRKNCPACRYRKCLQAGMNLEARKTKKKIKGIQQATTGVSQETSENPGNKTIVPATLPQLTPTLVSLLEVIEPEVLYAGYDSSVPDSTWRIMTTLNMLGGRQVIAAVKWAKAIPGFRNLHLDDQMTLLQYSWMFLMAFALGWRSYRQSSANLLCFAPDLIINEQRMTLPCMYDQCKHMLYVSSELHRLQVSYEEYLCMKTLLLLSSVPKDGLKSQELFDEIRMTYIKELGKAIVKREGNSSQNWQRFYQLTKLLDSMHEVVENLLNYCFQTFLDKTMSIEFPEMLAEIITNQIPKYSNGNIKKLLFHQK
Thyroid hormone receptor beta (Homo sapiens), sequence (P10828 whole entry, looked up): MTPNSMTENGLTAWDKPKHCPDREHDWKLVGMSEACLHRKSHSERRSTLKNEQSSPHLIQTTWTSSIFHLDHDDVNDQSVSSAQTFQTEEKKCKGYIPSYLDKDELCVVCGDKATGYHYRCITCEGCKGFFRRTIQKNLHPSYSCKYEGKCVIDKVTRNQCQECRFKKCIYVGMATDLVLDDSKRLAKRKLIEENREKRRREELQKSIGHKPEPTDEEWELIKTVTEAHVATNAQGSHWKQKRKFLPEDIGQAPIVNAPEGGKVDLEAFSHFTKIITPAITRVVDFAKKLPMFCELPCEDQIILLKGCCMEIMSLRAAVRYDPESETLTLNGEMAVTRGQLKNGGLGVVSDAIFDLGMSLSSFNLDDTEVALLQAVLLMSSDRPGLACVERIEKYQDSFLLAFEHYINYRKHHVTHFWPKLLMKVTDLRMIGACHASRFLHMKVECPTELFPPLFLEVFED
Retinoic acid receptor RXR-alpha (Homo sapiens), sequence (P19793 whole entry, looked up): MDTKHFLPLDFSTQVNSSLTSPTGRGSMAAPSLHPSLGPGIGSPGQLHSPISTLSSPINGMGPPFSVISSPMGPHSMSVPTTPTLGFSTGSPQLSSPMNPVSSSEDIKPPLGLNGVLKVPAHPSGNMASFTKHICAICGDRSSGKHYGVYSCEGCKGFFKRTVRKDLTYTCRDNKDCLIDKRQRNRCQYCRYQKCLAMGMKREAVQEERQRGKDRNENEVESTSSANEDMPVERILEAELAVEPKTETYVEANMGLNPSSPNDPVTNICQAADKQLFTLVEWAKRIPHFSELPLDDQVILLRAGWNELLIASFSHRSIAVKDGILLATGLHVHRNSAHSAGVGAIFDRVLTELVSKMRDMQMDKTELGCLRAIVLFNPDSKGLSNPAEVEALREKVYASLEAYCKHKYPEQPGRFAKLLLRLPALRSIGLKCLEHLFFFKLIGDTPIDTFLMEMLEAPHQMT
Estrogen receptor (Homo sapiens), sequence (P03372 whole entry, looked up): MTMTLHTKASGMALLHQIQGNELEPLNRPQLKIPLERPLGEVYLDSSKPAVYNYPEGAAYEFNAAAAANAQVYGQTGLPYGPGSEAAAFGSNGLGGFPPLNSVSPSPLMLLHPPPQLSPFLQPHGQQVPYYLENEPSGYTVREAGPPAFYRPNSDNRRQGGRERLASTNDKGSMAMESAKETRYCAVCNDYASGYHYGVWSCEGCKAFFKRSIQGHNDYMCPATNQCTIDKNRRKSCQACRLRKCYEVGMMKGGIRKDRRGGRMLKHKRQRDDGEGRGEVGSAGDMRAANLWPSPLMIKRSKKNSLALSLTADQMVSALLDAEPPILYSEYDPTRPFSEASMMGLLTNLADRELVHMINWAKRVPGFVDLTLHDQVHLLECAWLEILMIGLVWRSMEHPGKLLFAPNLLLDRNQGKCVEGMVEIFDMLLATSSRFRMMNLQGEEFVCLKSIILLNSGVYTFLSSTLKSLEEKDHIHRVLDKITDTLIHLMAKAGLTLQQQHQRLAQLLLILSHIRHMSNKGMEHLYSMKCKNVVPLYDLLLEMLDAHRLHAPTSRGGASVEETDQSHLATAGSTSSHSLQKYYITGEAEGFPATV

As for `Cn1c(O)c(C(=O)c2ccccc2Cl)c(=O)n(C)c1=O`, the outcome in test [1] was inactive. The Potency in [2] was > 20.6 µM (inactive).

As for `Oc1cc2c(cc1O)[C@H]1c3ccccc3CN[C@@H]1CC2`, the compound was called inactive in test [1]. Moreover, the Potency in test [2] is > 46 µM (inactive).

Consider `O=C(CCl)c1ccccc1`, for which the caspase-3 activation in test [3] is -8.71% (inactive). Moreover, the Potency in test [4] is 39.8 µM (active) and inactive; in test [5], 35.5 µM (active) and inactive; in test [10], 61.1 µM (active). Moreover, the outcome in test [6] and in test [13] was inactive. Moreover, in [7], the Potency result was “inactive”. The max response in test [8] was -13.4%; in [12], -5.24% (inactive) and -3.68% (inactive). Besides, the activity change % (negative = inhibition) in test [9] was -10.9% (inactive). Besides, the activation in test [11] was 0.721% (inactive).

As to `CCN(CC)CCN=C(C)c1c(O)n(-c2ccccc2OC)c(=O)[nH]c1=O`, the compound was called inactive in test [1]. Also, in test [2], the Potency was > 20.6 µM (inactive).

On to `CN(C)c1ccc(N=O)cc1`, for which the Potency entry in test [14] and in test [7] was “inactive” throughout. Further, in test [10], the Potency is 13.3 µM (active).

Regarding `CC(=O)[O-].CC(=O)[O-].O.O.[Cd+2]`, the compound was classed as inactive in test [15]. Further, in [3], the caspase-3 activation is 4.84% (inactive). Further, the Potency entry in [7] is “inactive”.

As for `O=C(O)C1C(C(=O)O)C2(Cl)C(Cl)=C(Cl)C1(Cl)C2(Cl)Cl` (stereo unspecified), the compound was classed as inactive in test [15]. In addition, in [3], the caspase-3 activation is -0.527% (inactive). The Potency result in test [14], in test [4], in [17], in test [7] and in test [10] was “inactive” throughout. For the same compound, the activation in test [16] is -1.68% (inactive); in [11], 0.511% (inactive). Also, the max response is -3.5% in test [8] and 0.252% (inactive) in [12]. For the same compound, the activity change % (negative = inhibition) in test [9] was -20.8% (inactive).

In the case of `CC(C)[C@@]1(NC(=O)[C@@H]2C=C3c4cccc5[nH]cc(c45)C[C@H]3N(C)C2)O[C@@]2(O)[C@@H]3CCCN3C(=O)[C@H](Cc3ccccc3)N2C1=O`, the compound was classed as inactive in test [1]. Moreover, in test [2], the Potency is > 20.6 µM (inactive).

Take `Nc1ccccc1C(=O)OCCc1ccccc1`: the caspase-3 activation in test [3] was -5.89% (inactive). The activation in test [16] was -0.582% (inactive); in test [11], 0.217% (inactive). Further, the Potency entry in test [4], in [5] and in test [7] was “inactive” in each case. Moreover, the outcome in test [6] and in test [13] was inactive. For the same compound, the max response in test [8] is -8.78%. Moreover, the activity change % (negative = inhibition) in test [9] is -14.2% (inactive).

For `O=[N+]([O-])C(Br)Br`, in test [16], the activation is -5.74% (inactive). The Potency result in [5], in test [17] and in test [7] was “inactive” in each case. Further, the result in test [6] and in [13] was inactive. The values for the max response in test [8] and in test [12] were -6.12% and 1.81% (inactive), respectively. Also, the activity change % (negative = inhibition) in [9] is 4.06% (inactive).
